{
  "source": "PubChem BioAssay AID1347046",
  "about": "(National Center for Advancing Translational Sciences (NCATS), 2019)",
  "note": "In all, about 1,400 compounds went through this assay and about 940 (67%) were called active. Not shown: some 27% with an inconclusive outcome. Calls come from the whole dose curve. The set was probably picked from earlier hits. Only a sample is shown. Potency is the fitted concentration of half-maximal effect.",
  "data": [
    {"biological_target": "Atrial natriuretic peptide receptor 2 (Homo sapiens) (UniProt P20594)", "sequence (P20594 whole entry, looked up)": "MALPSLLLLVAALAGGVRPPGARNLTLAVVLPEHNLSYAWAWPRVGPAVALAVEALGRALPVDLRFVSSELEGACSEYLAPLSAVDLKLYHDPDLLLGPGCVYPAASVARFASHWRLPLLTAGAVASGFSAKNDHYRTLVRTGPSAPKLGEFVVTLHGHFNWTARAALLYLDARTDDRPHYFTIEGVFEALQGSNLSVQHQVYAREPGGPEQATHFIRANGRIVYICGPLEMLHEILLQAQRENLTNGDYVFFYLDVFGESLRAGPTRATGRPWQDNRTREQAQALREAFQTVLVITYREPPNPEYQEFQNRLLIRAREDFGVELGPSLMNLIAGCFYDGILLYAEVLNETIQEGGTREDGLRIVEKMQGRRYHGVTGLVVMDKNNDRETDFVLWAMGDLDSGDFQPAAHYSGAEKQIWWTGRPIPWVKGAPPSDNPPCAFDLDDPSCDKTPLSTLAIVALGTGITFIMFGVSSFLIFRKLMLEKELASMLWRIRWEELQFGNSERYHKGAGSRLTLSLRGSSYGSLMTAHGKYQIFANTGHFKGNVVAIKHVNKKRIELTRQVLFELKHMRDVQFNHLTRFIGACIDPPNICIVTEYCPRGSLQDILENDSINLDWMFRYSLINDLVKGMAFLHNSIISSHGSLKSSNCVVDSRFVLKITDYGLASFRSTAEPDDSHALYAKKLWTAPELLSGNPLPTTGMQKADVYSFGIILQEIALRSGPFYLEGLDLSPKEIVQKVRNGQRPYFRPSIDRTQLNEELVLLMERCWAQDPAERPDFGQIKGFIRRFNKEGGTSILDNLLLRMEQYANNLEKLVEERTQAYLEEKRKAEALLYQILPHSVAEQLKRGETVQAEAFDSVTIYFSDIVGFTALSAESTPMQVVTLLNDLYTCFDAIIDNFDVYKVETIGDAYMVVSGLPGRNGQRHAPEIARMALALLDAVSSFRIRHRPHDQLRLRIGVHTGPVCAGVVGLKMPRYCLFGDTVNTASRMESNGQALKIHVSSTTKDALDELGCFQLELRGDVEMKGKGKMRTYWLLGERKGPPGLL", "experiment": "Natriuretic polypeptide receptor (hNpr2) antagonism - Subtype selectivity assay; note: nearly all actives have a fitted effect of over 70% in size", "details": "HEK293 hNpr2 GloSensor cGMP luminescence, CNP-stimulated", "experimental": "F. Fan, B. F. Binkowski, B. L. Butler, P. F. Stecha, M. K. Lewis, K. V. Wood, Novel genetically encoded biosensors using firefly luciferase. ACS Chem Biol 3, 346-351 (2008).\nPROTOCOL TABLE (as described by Inglese J, Shamu CE and Guy RK. 2007) SEQUENCE No. (e.g., 1, 2, 3, etc.); PARAMETER (e.g., Cells, Incubation, Reagent, etc.); VALUE and DESCRIPTION. 1. Cells. Seed 1500 HEK293 cGMP-sensor cells expressing hNpr2 per well in 4uL into Greiner 1536-well white/solid bottom high base, TC plates. 2. Incubation. Incubate plated cells at 37C in 5% CO2, 95% RH overnight. 3. Reagent. Add 1uL per well GloSensor reagent from Promega (2% final concentration) or CO2 independent media vehicle control to respective columns of Greiner 1536-well plates. 4. Incubation. Incubate plated cells at ambient temperature for 2 h., protect from light. 5. Compounds. Library compounds and DMSO vehicle control added at 23nL per well, transferred by Pin Tool. 6. Incubation. Incubate plated cells for 30 min. at ambient temperature, protect from light. 7. Detector. GloSensor baseline pre-read luminescence measured using CCD-based camera (Viewlux). 8. Compound. Add 1uL of hNppC peptide to 1 nM final concentration to stimulate hNpr2 or CO2 independent media as vehicle control. 9. Incubation. Incubate treated cells at ambient temperature for 20 min., protect from light. 10. Detector. GloSensor post-hNppC luminescence measured using CCD-based camera (Viewlux). NOTES (numbers refer to Sequence numbers above) 1. HEK293 cells expressing hNpr2 and GIP/pGS-40F were grown to 85-95% confluence (48-72 h) in T175 culture flasks (CO2 independent media supplemented with 10% FBS, 1% Pen/Strep antibiotics, and 1 ug/mL puromycin). Trypsinize and harvest cells from T175 culture flasks and filter through 40 um cell strainer. Cells counted with Invitrogen Countess (30,000,000 - 50,000,000 cells/flask). Cells diluted to a final concentration of 375 cells/uL in CO2 independent media and a Millipore multidrop used to dispense 1500 cells per well (4uL/well) into 13 1536-well Greiner White/Solid bottom, high base tissue-culture treated (TC) plates and one Aurora 1536-well Black/Clear bottom, low base, TC plate (for visual inspection of cell health throughout the duration of the assay). 2. Cells incubated for 24 h. at 37C in 95% RH incubator with metal lid having gas-exchange holes. 3. Prepare GloSensor Reagent (Promega): Reconstitute GloSensor luciferase substrate by adding 8.2mL Hepes buffer to 250mg substrate, mix well, protect from light and stored at -80C. Prepare a fresh 12% GloSensor solution in CO2 independent supplemented plating media (see above). Mix well and store at ambient temperature, protected from light. 1uL 12% GloSensor Luciferase Reagent added (2% final concentration) to respective columns of 13 x 1536-well Greiner plate with BioRaptr, 1uL CO2 independent plating media added to respective columns as vehicle control with BioRaptr. 4. Cells incubated for 2 h. at ambient temperature, protected from light with metal lid having gas-exchange holes. 5. 23nL of library compounds or DMSO vehicle control transferred to 13 Greiner white/solid bottom high base, TC plates in 11 interplate 1:3 titrations (see Yasgar, A. et al. 2008) with Pintool. 6. Cells incubated for 30-50 min. at ambient temperature protected from light with metal lid having gas-exchange holes. 7. Read cellular baseline GloSensor luminescence in presence of test library compounds on the ViewLux [Exposure = 10 s.; Gain = High; Speed = Slow; and Binning = 2X.] 8. hNppC peptide agonist solution prepared at 1 mM (in H2O) stock concentration. From this a working dilution was prepared at 6 nM in CO2 Independent media. 1uL of 6 nM hNppC agonist (1 nM final concentration) or CO2 Independent media vehicle control dispensed into respective columns of 13 x Greiner 1536-well white/solid bottom, tissue culture plates with BioRaptr. 9. Cells incubated for 20 min. at ambient temperature, protected from light with metal lid having gas-exchange holes. 10. […]", "values": [
      {"smiles": "COc1cc2c(cc1Oc1cccc(N(C)C)c1)NC(=O)C21CCN(Cc2ccccn2)CC1", "Potency": "21.7 µM (active)"},
      {"smiles": "CCC(CC)c1cc([C@H]2CN3CC[C@H]2C[C@@H]3CNS(=O)(=O)Cc2ccccc2)nc(-c2ccncc2)n1", "Potency": "21.7 µM (active)"},
      {"smiles": "COc1cc2c(cc1OCc1ccncc1)NC(=O)C21CCN(c2ncc(F)cn2)CC1", "Potency": "39.6 µM (active)"},
      {"smiles": "COc1cc2c(cc1Oc1cccc(N(C)C)c1)NC(=O)C21CCN(CCC(C)C)CC1", "Potency": "28 µM (active)"},
      {"smiles": "COc1cc2c(cc1Oc1cccc(N(C)C)c1)NC(=O)C21CCN(c2cnccn2)CC1", "Potency": "19.3 µM (active)"},
      {"smiles": "CCC(CC)c1cc([C@H]2CN3CC[C@H]2C[C@@H]3CNC(=O)NCc2ccccc2)nc(-c2ccncc2)n1", "Potency": "12.2 µM (active)"}
    ]}
  ]
}
